Data: PubChem BioAssay (EPA / NIEHS)
The source made the active and inactive calls. How the source made its calls: active means hit-call score of the fitted dose curve at least 0.9, where 1 is the maximum; inactive means score below 0.9.

Test: ATG_Sox_CIS: Attagene CIS-FACTORIAL HepG2 Assay for human SRY-box transcription factor (SOX) (AID 2282960)
Conditions: HepG2 Attagene cis-factorial SOX reporter, mRNA; actives raise or lower the signal
Protocol: ATG_CIS is a cell-based, multiplexed-readout assay that uses HepG2, a human liver cell line, with measurements taken at 24 hours after chemical dosing in a 24-well plate.ATG_Sox_CIS is one of 52 assay component(s) measured or calculated from the ATG_CIS assay. It is designed to make measurements of mRNA induction, a form of inducible reporter, as detected with fluorescence intensity signals by Reverse transcription polymerase chain reaction (RT-PCR) and Capillary electrophoresis technology.Data from the assay component ATG_Sox_CIS was analyzed into 1 assay endpoint. This assay endpoint, ATG_Sox_CIS, was analyzed with bidirectional fitting relative to DMSO as the negative control and baseline of activity. Using a type of inducible reporter, measures of mRNA for gain or loss-of-signal activity can be used to understand the reporter gene at the transcription factor-level as they relate to the gene SOX1. Furthermore, this assay endpoint can be referred to as a primary readout, because this assay has produced multiple assay endpoints where this one serves a reporter gene function. To generalize the intended target to other relatable targets, this assay endpoint is annotated to the dna binding intended target family, where the subfamily is HMG box protein.
Human liver HepG2 cells are transiently transfected with multiple reporter transcription units (MRTUs) in 6-well plates using FuGene 6 reagent (Roche; 3 ml FuGene/1 mg DNA). The MRTU constructs are regulated by a cis-regulating element (promoter). […] A major difference between the CIS and TRANS system is that in CIS activities of endogenous TFs are measured, whereas the TRANS assay evaluates changes in activities of exogenous, chimeric NR-Gal4 proteins. […] At the end of 24 hour incubation, total RNA was isolated using TriZol reagent (Invitrogen). The isolated RNA is then reverse-transcribed using oligo(dT) primer and Mo-MLV reverse transcriptase (Invitrogen) with DNAse I (Ambion) treatment for 30 min. The one-tenth of the produced cDNA was amplified by PCR using Taq DNA polymerase (Invitrogen) and two reporter sequence-specific primers. The PCR products were fluorescently labeled by primer extension with 6-arboxyfluorescein (6-FAM) 5'-labeled reporter sequence-specific primer (2 min at 95 C, 20 s at 68 C and 10 min at 72 C) and these products were digested with 5U of HpaI (New England Biolabs) for 2h at 37 C. The fragments were purified using Qiaquick PCR columns (Qiagen), analyzed on an ABI 3130xL genetic analyzer (Applied Biosystems) with peak positions identified by using a set of X-rhodamine (ROX)-labeled MapMarker1000 molecular weight standards (BioVentures). The raw capillary electrophoresis data was processed using Attagraph software (Attagene).

Compound | outcome | AC50
CC(C)N1C(=O)c2ccccc2C1=O | inactive | –
COc1ccc(N)c(C)c1 | inactive | –
CCO[Si](CC)(OCC)OCC | inactive | –
CC1(C)CC(=O)CC(C)(C)N1 | inactive | –
c1ccc2scnc2c1 | inactive | –
CC(=O)N(C)C | inactive | –
CCCCCCCCCCOC(=O)c1ccccc1C(=O)OCCCCCCCC | inactive | –
O=[N+]([O-])c1cc(N(CCO)CCO)ccc1NCCO | inactive | –
CN(C)c1ccc(C=O)cc1 | inactive | –
C=C(C)C(N)=O | inactive | –
CCCc1ccc(O)cc1 | inactive | –
NCCN1CCNCC1 | inactive | –
CCCCN(CCCC)CCCCCCN(CCCC)CCCC | inactive | –
C=C1CC[C@H]2O[C@]2(C)CC[C@@H]2[C@@H]1CC2(C)C | inactive | –
N#CCCCC(C#N)CCC#N (stereo not given) | inactive | –
CC(=O)CCC=C(C)CCC=C(C)C | inactive | –
CC=CC(=O)C1=C(C)C=CCC1(C)C | inactive | –
CC(C)(C)C1CCC(O)CC1 (stereo not given) | inactive | –
CC(C)(O)C(=O)c1ccc(OCCO)cc1 | inactive | –
Cc1ccc(C(C)(C)O)cc1 | inactive | –

Compound | outcome | AC50
CCCCCC1C(=O)CCC1CC(=O)OC (stereo not given) | inactive | –
CCCCCCCCCOS(=O)(=O)O | inactive | –
FC(F)(F)c1ccc(Cl)c(Cl)c1 | inactive | –
O=S(=O)(O)CCCN1CCOCC1 | inactive | –
O=C(OCc1ccccc1)c1ccccc1O | inactive | –
NNC(=O)OCc1ccccc1 | inactive | –
CCC(C)(C)c1cc(O)c(C(C)(C)CC)cc1O | – | 100 µM (active)
CC(O)CN (stereo not given) | inactive | –
CC1=CC(C)C(C=O)C(C)C1 (stereo not given) (tested in a mixture with another compound) | inactive | –
CCOC(=O)C=Cc1ccccc1 | inactive | –
CN(C)C(=O)Nc1ccccc1 | inactive | –
CCC(C)(C)C1CCC(=O)CC1 | inactive | –
CC(=O)OCC=C(C)CCC=C(C)CCC=C(C)C | – | 162 µM (active)
CC(C)COC(=O)c1ccccc1 | inactive | –
O=C(O)CS | inactive | –
COc1ccc(OC)cc1 | inactive | –
O=S1(=O)CC(Cl)(Cl)C(Cl)(Cl)C1 | inactive | –
Cc1cc(O)c(C)c(C)c1O | inactive | –
CCCCCCCC(=O)N(C)C | inactive | –
N=C1N=C(N)c2ccccc21 | inactive | –
